Several values for one entry are separate records, joined by “and”; a condition that tells them apart may be missing. Equal entries are not always repeated. Records with an inconclusive call do not appear. The source holds several records for some structures; these can differ, active in one and inactive in another. Activity calls are given as the source filed them. Unless noted, calls come from the whole dose curve; as a rule, active = well fitted curve in the direction sought with a large enough effect in the repeat runs; inconclusive = weak or mixed curves; inactive = no such curve, though single readings can be large; an effect the other way counts as inactive or inconclusive.
Experiments:
[1] = qHTS assay to identify small molecule antagonists of the sonic hedgehog signaling (Shh) pathway (AID 1259369; calls by dose curve; note: nearly all actives have a fitted effect of over 45% in size; note: potency is the fitted concentration of half-maximal effect)
How it was run: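 Antagonist mode: compound added to 3T3 Gli1-Luc cells followed by conditioned-medium stimulation, 24 h at 37 C, 5% CO2. Inhibition taken as loss of Gli1-driven luciferase luminescence.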

[2] = target: Estrogen receptor beta (Homo sapiens) (UniProt Q92731); test: qHTS assay to identify small molecule agonists of the estrogen receptor beta (ER-beta) signaling pathway (AID 1259377; active = well fitted activation curve with a large enough effect in the signal ratio in the repeat runs, not every such curve was filed as active; the % refers to the signal ratio)
Chain of Estrogen receptor beta (Homo sapiens) (Q92731 whole entry, looked up): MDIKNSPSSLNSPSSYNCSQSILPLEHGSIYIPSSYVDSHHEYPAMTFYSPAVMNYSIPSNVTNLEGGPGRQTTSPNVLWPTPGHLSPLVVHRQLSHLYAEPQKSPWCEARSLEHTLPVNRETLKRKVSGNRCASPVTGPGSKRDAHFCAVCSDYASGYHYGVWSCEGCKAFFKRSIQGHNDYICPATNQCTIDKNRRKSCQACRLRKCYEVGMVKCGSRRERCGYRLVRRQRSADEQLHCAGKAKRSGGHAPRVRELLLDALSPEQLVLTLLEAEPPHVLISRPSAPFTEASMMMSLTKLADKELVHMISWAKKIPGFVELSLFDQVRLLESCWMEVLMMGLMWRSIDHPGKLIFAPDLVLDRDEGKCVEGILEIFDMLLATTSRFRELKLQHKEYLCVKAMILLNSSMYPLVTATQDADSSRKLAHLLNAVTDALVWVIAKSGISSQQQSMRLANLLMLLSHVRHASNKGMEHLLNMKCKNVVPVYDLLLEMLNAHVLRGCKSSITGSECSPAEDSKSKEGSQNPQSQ
How it was run: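 Read-out: beta-lactamase FRET fluorescence. Cell line: ER-beta-UAS-bla HEK293T in 2% charcoal-stripped FBS. Exposure: 16 hr at 37C. Substrate step: 2 h at room temperature.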

[3] = target: Estrogen receptor beta (Homo sapiens) (UniProt Q92731); test: qHTS assay to identify small molecule antagonists of the estrogen receptor beta (ER-beta) signaling pathway (AID 1259378; active = well fitted inhibition curve with a large enough effect in the signal ratio in the repeat runs, not every such curve was filed as active; the % refers to the signal ratio; note: potency is the fitted concentration of half-maximal effect)
How it was run: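 ER-beta-UAS-bla HEK293T (GripTite) cells in 2% charcoal-stripped FBS medium were preincubated 6 hr at 37C, dosed with compound, then stimulated with 1 nM E2 (final) for 16 hr; beta-lactamase reporter read by B/G FRET fluorescence after 2 hr substrate loading.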

[4] = qHTS assay to identify small molecule agonists of the androgen receptor (AR) signaling pathway in the presence of an antagonist - cell viability counter screen (AID 1259379); note: nearly all actives have a fitted effect of over 25% in size; note: potency is the fitted concentration of half-maximal effect
How it was run: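 Cytotoxicity counter-screen run in the same wells as the nilutamide-challenged (3.0 µM final) AR agonist assay in MDA-kb2 cells. Compounds tested at 15 concentrations for 16 h, 37 °C without CO2; CellTiter-Fluor fluorescence read.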

[5] = qHTS assay to identify small molecule agonists of the estrogen receptor beta (ER-beta) signaling pathway - cell viability counter screen (AID 1259380); note: nearly all actives have a fitted effect of over 30% in size; note: potency is the fitted concentration of half-maximal effect
How it was run: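 Cell viability counter screen: CellTiter-Glo luminescence (30 min, room temperature) measured in the same wells as the beta-lactamase readout, after 16 hr compound exposure at 37C of ER-beta-bla HEK293T cells in 2% charcoal-stripped FBS medium.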

[6] = qHTS assay to identify small molecule agonists or antagonists of the thyroid stimulating hormone receptor (TSHR) signaling pathway - wild type cell line counter screen (AID 1259384; calls by dose curve)
How it was run: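 Wild-type HEK293 cells were plated 18 h at 37 C/5% CO2, pin-dosed with compound plus Ro20-1724 medium, held 30 min at room temperature, then given cAMP-d2 and anti-cAMP-cryptate; fluorescence was read after 1 h. Fifteen concentrations, triplicate.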

[7] = target: Thyrotropin receptor (Homo sapiens) (UniProt P16473); test: qHTS assay to identify small molecule antagonists of the thyroid stimulating hormone receptor (TSHR) signaling pathway (AID 1259385; calls by dose curve; note: nearly all actives have a fitted effect of over 20% in size)
Chain of Thyrotropin receptor (Homo sapiens) (P16473 whole entry, looked up): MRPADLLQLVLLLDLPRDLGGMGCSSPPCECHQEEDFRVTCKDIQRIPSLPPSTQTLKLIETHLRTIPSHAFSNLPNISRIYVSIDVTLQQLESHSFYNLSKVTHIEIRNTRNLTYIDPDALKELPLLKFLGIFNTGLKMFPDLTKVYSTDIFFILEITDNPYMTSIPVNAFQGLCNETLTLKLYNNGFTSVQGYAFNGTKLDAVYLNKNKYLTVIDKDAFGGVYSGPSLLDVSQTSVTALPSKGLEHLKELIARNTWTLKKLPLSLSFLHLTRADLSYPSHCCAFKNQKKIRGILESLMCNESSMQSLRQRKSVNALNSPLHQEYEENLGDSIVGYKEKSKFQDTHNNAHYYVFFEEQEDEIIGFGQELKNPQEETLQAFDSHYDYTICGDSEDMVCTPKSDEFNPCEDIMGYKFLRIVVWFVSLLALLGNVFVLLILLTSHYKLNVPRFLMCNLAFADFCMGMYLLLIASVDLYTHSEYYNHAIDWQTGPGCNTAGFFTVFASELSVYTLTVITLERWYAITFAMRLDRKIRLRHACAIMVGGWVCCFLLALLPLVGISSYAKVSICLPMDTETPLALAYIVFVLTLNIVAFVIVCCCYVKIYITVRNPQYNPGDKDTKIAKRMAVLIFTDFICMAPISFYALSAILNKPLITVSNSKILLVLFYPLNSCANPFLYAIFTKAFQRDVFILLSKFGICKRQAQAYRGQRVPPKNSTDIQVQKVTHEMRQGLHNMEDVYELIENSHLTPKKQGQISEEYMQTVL
How it was run: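 TSHR-HEK293 cells were plated and held 18 h at 37C/5% CO2, then given compound plus Ro20-1724 and stimulated with TSH at 1.5 ng/mL final. After 30 min at room temperature, cAMP was detected with cAMP-d2/anti-cAMP-cryptate (1 h) by fluorescence.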

[8] = qHTS assay to identify small molecule agonists of the estrogen receptor alpha (ER-alpha) signaling pathway in the presence of an antagonist - cell viability counter screen (AID 1259386); note: nearly all actives have a fitted effect of over 30% in size; note: potency is the fitted concentration of half-maximal effect
How it was run: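 Compounds tested at 15 concentrations for 22 h at 37C alongside 10.0nM (final) ICI-182,780 antagonist, in VM7Luc4E2 cells grown in phenol red-free, charcoal-stripped medium. Viability read by CellTiter-Fluor fluorescence after 1 h reagent incubation.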

[9] = target: Progesterone receptor (Homo sapiens) (UniProt P06401); test: qHTS assay to identify small molecule agonists of the progesterone receptor (PR) signaling pathway (AID 1346784; calls by dose curve; note: nearly all actives have a fitted effect of over 30% in size)
Chain of Progesterone receptor (Homo sapiens) (P06401 whole entry, looked up): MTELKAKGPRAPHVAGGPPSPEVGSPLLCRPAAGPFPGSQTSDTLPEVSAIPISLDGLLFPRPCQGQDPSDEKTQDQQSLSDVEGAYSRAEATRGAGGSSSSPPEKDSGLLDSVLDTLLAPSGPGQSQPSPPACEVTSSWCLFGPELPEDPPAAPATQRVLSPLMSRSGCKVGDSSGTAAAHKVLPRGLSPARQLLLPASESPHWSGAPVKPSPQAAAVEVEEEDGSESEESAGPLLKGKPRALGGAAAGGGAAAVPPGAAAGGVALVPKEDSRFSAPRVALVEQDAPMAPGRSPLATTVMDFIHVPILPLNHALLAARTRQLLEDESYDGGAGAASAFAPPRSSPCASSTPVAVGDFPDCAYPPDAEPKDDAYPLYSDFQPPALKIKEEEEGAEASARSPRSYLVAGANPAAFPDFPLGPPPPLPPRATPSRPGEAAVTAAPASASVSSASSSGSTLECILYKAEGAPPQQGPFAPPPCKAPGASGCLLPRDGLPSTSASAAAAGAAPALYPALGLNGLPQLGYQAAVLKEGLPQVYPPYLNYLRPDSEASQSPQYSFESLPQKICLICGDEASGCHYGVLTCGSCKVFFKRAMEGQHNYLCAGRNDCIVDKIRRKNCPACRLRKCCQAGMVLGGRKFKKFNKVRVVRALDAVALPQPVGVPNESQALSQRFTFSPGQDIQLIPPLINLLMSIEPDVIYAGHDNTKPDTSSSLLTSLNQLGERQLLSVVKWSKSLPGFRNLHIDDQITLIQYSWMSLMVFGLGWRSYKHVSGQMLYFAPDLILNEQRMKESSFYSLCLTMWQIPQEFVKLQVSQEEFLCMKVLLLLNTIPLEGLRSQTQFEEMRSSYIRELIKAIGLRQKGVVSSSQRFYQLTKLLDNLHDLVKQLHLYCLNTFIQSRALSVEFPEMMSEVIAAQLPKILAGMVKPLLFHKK
How it was run: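 Compounds were tested for PR agonism in HEK 293T cells bearing a beta-lactamase gene under UAS control. Treatment lasted 16 hr at 37C; signal came from fluorescence of a FRET substrate.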

[10] = qHTS assay to identify small molecule antagonists of the progesterone receptor (PR) signaling pathway - cell viability counter screen (AID 1346798); note: nearly all actives have a fitted effect of over 50% in size; note: potency is the fitted concentration of half-maximal effect
How it was run: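 Following a 4 hr attachment, PR-UAS-bla HEK293T cells in charcoal-stripped FBS medium were exposed to compounds with R5020 for 16 hr; CellTiter-Glo was added and luminescence read after 30 min at room temperature.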

[11] = qHTS assay to identify small molecule agonists of the progesterone receptor (PR) signaling pathway - cell viability counter screen (AID 1346799; calls by dose curve; note: nearly all actives have a fitted effect of over 45% in size)
How it was run: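 Here, 3,000 PR-UAS-bla HEK293T cells per well were treated with compounds for 16 hr after a 6 hr preincubation at 37C and 5% CO2; cell viability is the CellTiter-Glo luminescence signal.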

[12] = qHTS assay to identify small molecule antagonists of the TGF-beta/Smad signaling pathway - cell viability counter screen (AID 1346824); note: nearly all actives have a fitted effect of over 50% in size
How it was run: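 SBE-bla HEK 293T cells were plated overnight at 37 C, then given compounds in DMSO plus TGF-beta1 (added as 0.25 ng/mL solution) for 5 hr. After the bla read, CellTiter-Glo was added to the same wells and luminescence read after 30 min at room temperature.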

[13] = qHTS assay to identify small molecule agonists of the TGF-beta/Smad signaling pathway - cell viability counter screen (AID 1346829); note: top concentration of the series differs between compounds; nearly all actives have a fitted effect of over 45% in size
How it was run: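 Tox21 qHTS format: SBE-bla HEK 293T cells treated with DMSO-dissolved compounds for 5 hr; CellTiter-Glo luminescence after 30 min at room temperature.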

[14] = qHTS assay to identify small molecule agonists of the TGF-beta/Smad signaling pathway (AID 1346859; active = well fitted activation curve with a large enough effect in the signal ratio in the repeat runs, not every such curve was filed as active; the % refers to the signal ratio; note: series mostly up to about 77 µM)
How it was run: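 Each well held 4,000 SBE-bla HEK 293T cells incubated overnight before compound addition; 5 hr later the cleavable FRET substrate went on for 2 hr at room temperature, and fluorescence was read at two emissions.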

[15] = target: Progesterone receptor (Homo sapiens) (UniProt P06401); test: qHTS assay to identify small molecule antagonists of the progesterone receptor (PR) signaling pathway (AID 1346795; active = well fitted inhibition curve with a large enough effect in the signal ratio in the repeat runs, not every such curve was filed as active; the % refers to the signal ratio; note: potency is the fitted concentration of half-maximal effect)
How it was run: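 In HEK293T cells bearing the PR-UAS-bla reporter, compound effects on promegestone-driven (1 nM) beta-lactamase expression are assessed after 16 hr using a fluorescent FRET substrate incubated 2 hr at room temperature.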

[16] = target: Thyrotropin-releasing hormone receptor (Homo sapiens) (UniProt P34981); test: qHTS assay to identify small molecule antagonists of the thyrotropin-releasing hormone receptor (TRHR) signaling pathway (AID 1346877; active = well fitted inhibition curve with a large enough effect in the repeat runs, not every such curve was filed as active; note: series mostly up to about 51 µM)
Chain of Thyrotropin-releasing hormone receptor (Homo sapiens) (P34981 whole entry, looked up): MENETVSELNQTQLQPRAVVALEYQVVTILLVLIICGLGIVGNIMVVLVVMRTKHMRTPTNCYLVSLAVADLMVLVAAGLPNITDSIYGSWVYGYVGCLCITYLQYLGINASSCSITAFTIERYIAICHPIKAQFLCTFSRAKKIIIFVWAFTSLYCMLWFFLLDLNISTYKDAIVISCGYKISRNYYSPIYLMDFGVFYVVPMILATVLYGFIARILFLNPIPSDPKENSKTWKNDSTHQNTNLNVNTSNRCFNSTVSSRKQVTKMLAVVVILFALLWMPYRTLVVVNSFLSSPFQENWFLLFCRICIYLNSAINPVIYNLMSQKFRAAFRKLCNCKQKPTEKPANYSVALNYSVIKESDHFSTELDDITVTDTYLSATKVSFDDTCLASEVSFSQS
How it was run: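 Antagonist mode: after a 5 min room-temperature compound exposure, cells were stimulated with 1 nM (final) TRH. Dye-loaded TRHR-HEK293 cells were used, and calcium-dependent fluorescence was followed for 3 min, with 15-point titrations run in triplicate.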

[17] = target: Thyrotropin-releasing hormone receptor (Homo sapiens) (UniProt P34981); test: qHTS assay to identify small molecule agonists of the thyrotropin-releasing hormone receptor (TRHR) signaling pathway (AID 1346891; calls by dose curve; note: series mostly up to about 58 µM)
How it was run: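 Screening of agonists relied on calcium signalling in HEK293 cells expressing human TRHR: dye loading 2 h at 37 °C preceded compound addition and a 3-min fluorescence time course.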

[18] = target: Estrogen receptor (Homo sapiens) (UniProt P03372); test: qHTS assay to identify small molecule agonists of the estrogen receptor alpha (ER-alpha) signaling pathway in the presence of an antagonist (AID 1259383; calls by dose curve; note: nearly all actives have a fitted effect of over 15% in size; note: potency is the fitted concentration of half-maximal effect; for activation: top concentration of the series differs between compounds)
Chain of Estrogen receptor (Homo sapiens) (P03372 whole entry, looked up): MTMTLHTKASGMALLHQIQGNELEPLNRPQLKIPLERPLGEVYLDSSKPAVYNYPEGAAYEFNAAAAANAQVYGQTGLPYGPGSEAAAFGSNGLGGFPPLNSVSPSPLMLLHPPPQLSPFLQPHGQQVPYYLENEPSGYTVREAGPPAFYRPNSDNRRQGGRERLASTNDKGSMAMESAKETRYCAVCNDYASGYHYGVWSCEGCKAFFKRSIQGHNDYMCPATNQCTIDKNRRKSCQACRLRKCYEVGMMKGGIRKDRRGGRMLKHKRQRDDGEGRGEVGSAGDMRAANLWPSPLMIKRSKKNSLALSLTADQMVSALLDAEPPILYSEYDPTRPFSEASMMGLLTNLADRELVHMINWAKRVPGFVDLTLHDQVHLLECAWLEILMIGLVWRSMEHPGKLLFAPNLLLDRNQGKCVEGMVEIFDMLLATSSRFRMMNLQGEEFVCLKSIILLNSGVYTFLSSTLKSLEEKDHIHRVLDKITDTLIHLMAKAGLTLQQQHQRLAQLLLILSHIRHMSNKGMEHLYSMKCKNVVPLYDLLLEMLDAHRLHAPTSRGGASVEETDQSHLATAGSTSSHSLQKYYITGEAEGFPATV
How it was run: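 Agonist-mode confirmation run in the presence of 10.0nM (final) ICI-182,780 antagonist. The reporter was ERE-driven luciferase in VM7Luc4E2 cells, grown in charcoal-stripped serum. Cells were exposed to 15-concentration compound series for 22hr, then ONE-Glo luminescence was read.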

[19] = qHTS assay to identify small molecule antagonists of the estrogen receptor beta (ER-beta) signaling pathway - cell viability counter screen (AID 1259382); note: series mostly up to about 92 µM; nearly all actives have a fitted effect of over 55% in size
How it was run: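 Cytotoxicity was measured in the same wells by CellTiter-Glo luminescence after 30 min at room temperature. Cells were ER-beta-bla HEK293T in charcoal-stripped serum, given compound together with 1 nM E2 and incubated 16 h at 37C.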

Measured: Potency

CCOC(=O)C(C#N)=C(c1ccccc1)c1ccccc1
active: [3] 4.33 µM and 5.31 µM
inactive: [1] | [2] | [4] | [5] | [6] | [7] | [8] | [9] | [10] | [11] | [12] | [13] | [14]

C[Si](C)(C)O[Si](C)(C)C
inactive: [1] | [2] | [3] | [4] | [5] | [6] | [7] | [8] | [9] | [15] | [10] | [11] | [12] | [13] | [14] | [16] | [17]

c1ccc(Nc2ccccc2)cc1
inactive: [1] | [2] | [5] | [6] | [7] | [8] | [9] | [10] | [12] | [13] | [14]
24.3 µM (active) and inactive: [3]
43.2 µM (active) and inactive: [4]
48.5 µM (active) and inactive: [15]

Cc1ncc[nH]1
inactive: [1] | [2] | [3] | [4] | [5] | [6] | [7] | [8] | [9] | [15] | [10] | [11] | [12] | [13] | [14]

COc1cccc2c1C(=O)c1c(O)c3c(c(O)c1C2=O)C[C@@](O)(C(=O)CO)C[C@@H]3O[C@H]1C[C@H](N)[C@H](O)[C@H](C)O1
active: [1] 38.5 nM and 531 nM | [3] 1.93 µM and 11.9 µM | [4] 15.3 µM and 11.9 µM | [15] 2.73 µM and 9.44 µM
inactive: [2] | [18] | [6] | [12] | [13] | [14] | [16] | [17]
inactive and 473 nM (active): [5]

CNCCCC12CCC(c3ccccc31)c1ccccc12
inactive: [2] | [18] | [6] | [7] | [9] | [12] | [13] | [14] | [16] | [17]
active: [1] 5.45 µM | [3] 26.6 µM | [4] 54.5 µM | [5] 15.4 µM and 29.8 µM | [10] 13.7 µM and 26.6 µM

CC(CCC(=O)O)(c1ccc(O)cc1)c1ccc(O)cc1
inactive: [1] | [2] | [4] | [5] | [19] | [18] | [6] | [7] | [8] | [9] | [15] | [10] | [11] | [12] | [13] | [14] | [16] | [17]

Nc1ccccc1N
inactive and 27.3 µM (active): [18]
inactive and 30.6 µM (active): [1]
active: [8] 49.7 µM
inactive: [3] | [4] | [5] | [19] | [6] | [9] | [10] | [11] | [12] | [13] | [14] | [16] | [17]

From PubChem BioAssay (Tox21)
